High-throughput results (PubChem BioAssay)
Sm TGR block = blocks Schistosoma mansoni thioredoxin glutathione reductase; actives 3% (n = 360,000); Q962Y6; AID 485364; purified TGR, DTNB reduction, TNB absorbance 405 nm; Potency, µM (doses to about 114 µM), for inactives: at the top dose activity change, negative = inhibition, usual class: inhibitors; note: nearly all actives have a fitted effect of over 60% in size
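TGR 20 nM + NADPH 100 uM (dispensed conc.), cpd preinc 15 min RT; start with NADPH (500 uM addition) then DTNB (15 mM addition). Kinetic TNB absorbance, 405 nm filter. Four-parameter Hill fit across titration.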
AmpC inh detg = AmpC beta-lactamase inhibition with detergent present; AmpC hydrolysis of nitrocefin, absorbance 480 nm, 0.01% Triton; Potency, µM (highest dose often 114 µM), for inactives: top-dose activity change, negative = inhibition, actives largely listed as inhibitors; actives 0.041% (n = 370,000);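 note: 0% = no-compound wells and -100% = no-enzyme wells; nearly all actives have a fitted effect of over 25% in size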
Target sequence (P00811 whole entry, looked up): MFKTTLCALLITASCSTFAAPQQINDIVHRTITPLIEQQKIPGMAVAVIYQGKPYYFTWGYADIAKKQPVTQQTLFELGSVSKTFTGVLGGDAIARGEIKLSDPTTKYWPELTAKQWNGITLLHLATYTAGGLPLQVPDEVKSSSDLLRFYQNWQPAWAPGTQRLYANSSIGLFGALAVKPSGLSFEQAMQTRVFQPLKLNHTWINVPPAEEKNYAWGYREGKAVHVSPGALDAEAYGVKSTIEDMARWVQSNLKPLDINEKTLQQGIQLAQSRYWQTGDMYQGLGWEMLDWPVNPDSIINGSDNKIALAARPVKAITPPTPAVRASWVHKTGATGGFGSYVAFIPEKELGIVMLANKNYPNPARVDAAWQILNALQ
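AmpC (5.3 nM in the dispensed reagent) in 20 mM phosphate pH 7.0 with 0.01% (detergent screen) or 0.0001% Triton X-100 was preincubated with compounds for 15 min at room temperature. Nitrocefin was then added from an 800 uM solution, and hydrolysis was followed at 480 nm.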
AmpC no deterg = AmpC beta-lactamase inhibition without detergent; P00811; AmpC nitrocefin hydrolysis, absorbance 480 nm, 0.0001% Triton; Potency, µM (titrated, usually from 57.1 µM), for the others: at the top dose activity change, negative = inhibition, most hits filed as inhibitors; actives 0.52% (n = 330,000);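 note: plate controls were no compound for no effect and no enzyme for full effect; nearly all actives have a fitted effect of over 20% in size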
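AmpC (5.3 nM in the dispensed reagent) in 20 mM phosphate pH 7.0 with 0.01% (detergent screen) or 0.0001% Triton X-100 was preincubated with compounds for 15 min at room temperature. Nitrocefin was then added from an 800 uM solution, and hydrolysis was followed at 480 nm.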
* marks the source's active call; other numbers are inactive results; ? = inconclusive; / = no result shown; [ ] = dose if it differs, or a comment. Shown are actives, neighbours in structure and some others; about 3.3% of the full set was active somewhere. Calls come from the whole dose curve; as a rule, active = well fitted curve in the direction sought with a large enough effect; inconclusive = small, poorly fitted or top-dose-only effect, or another doubt; inactive = no such curve, though single readings can be large; an effect the other way counts as inactive or inconclusive. Unless noted, % is set by controls: 0 for no effect and ±100 for the full control effect; potency is the fitted concentration of half-maximal effect.

SMILES	Sm TGR block	AmpC inh detg	AmpC no deterg
CCOC(=O)NC(N(O)c1cccc(Cl)c1)C(Cl)(Cl)Cl (stereo not given)	28µM*	1%	-16%
Cc1cc(C)nc(NC(=O)Cc2ccc([N+](=O)[O-])cc2)c1	5%	?	-29%
O=c1c2c([nH]c3ccccc13)CCCC2	4%	-11%	-9%
CNC(=O)Nc1ccc2snnc2c1	-5%	-25%	-21%
Cc1nc(NS(=O)(=O)c2ccccc2)sc1NC(=O)Nc1ccc(Cl)cc1	5.6µM*	-13%	16µM*
O=C(Cc1ccc(Br)cc1)Nc1cccc(S(=O)(=O)N2CCOCC2)c1	-1%	?	-16%
CCOc1ccc(NC(=O)c2ccc3c(c2)C(=O)N(Cc2ccncc2)C3=O)cc1	6%	-13%	-13%
Nc1ccccc1Nc1cc(-c2ccccc2)[nH]n1	4%	1%	1.1µM*
Cc1ccc(C(=O)NNC(=O)C2CCCN(c3ncccn3)C2)cc1 (stereo not given)	-31%	-7%	-16%
Fc1ccc(-c2n[nH]c(=S)c3ccccc23)cc1	2%	2%	-47%
Cc1ccc2nc3cc([N+](=O)[O-])cc([N+](=O)[O-])c3cc2c1	2.5µM*	?	-31%
CCOC(=O)N1CCC(NC(=O)Cn2cc3c(n2)CCCC3)CC1	-1%	?	2.8µM*
COc1ccc(N(CC(=O)NN=C2CCCC2)S(=O)(=O)c2ccccc2)cc1Cl	-10%	-15%	-35%
CCCOc1ccc(C2C(=O)N(C3CCCCCC3)CC(=O)N2Cc2ccc(OC)cc2)cc1OC (stereo not given)	-1%	1%	/
CC#CCc1cc2ccccc2c(=O)o1	4µM*	-1%	-20%
COC(=O)C1C(c2ccc(Br)cc2)Nc2nnc(C(F)(F)F)n2C1(C)O (stereo not given)	-29%	1%	-33%
Cc1ccc(C)c(N2CCN(C(=O)CCC(=O)N3CCOc4ccc(Cl)cc43)CC2)c1	23%	8%	116%
Cc1ccc(CN2CCN(Cc3cccn3-c3ccccn3)CC2CCO)o1 (stereo not given)	?	-5%	-5%
O=C(O)COc1ccccc1C(Nc1ccccn1)c1cc(Cl)c2cccnc2c1O (stereo not given)	0.4µM*	-11%	-30%
COc1ccc(S(=O)(=O)NCCSCc2ccco2)cc1	25µM*	-10%	-41%
CCOC(=O)c1c(NC(=O)C(C)OC(=O)c2ccc(NC(=O)CC#N)cc2)sc2c1CCCC2 (stereo not given)	-4%	-13%	28µM*
Cc1csc(SCC(=O)Nc2cccc3nsnc23)n1	?	-1%	0.22µM*
c1ccc(-n2nnc3ccccc32)cc1	3%	?	-24%
COc1ccccc1-c1c(C)nn2c(-c3ccccc3)cc(-c3ccccc3)nc12	11%	18%	/
Nn1c(SCC(=O)Nc2ccc(S(N)(=O)=O)cc2)nnc1-c1ccco1	-17%	-5%	-13%
SMILES	Sm TGR block	AmpC inh detg	AmpC no deterg
CCOc1ccccc1NC(=O)C1CCCCN1S(=O)(=O)c1ccc(F)cc1 (stereo not given)	?	-2%	-2%
Cc1ccc(NC(=O)CSc2nc(O)cc(=O)n2-c2ccc(C)cc2)cc1	4%	11%	13µM*
O=C(O)c1ccccc1NC(=O)c1ccccc1Nc1ccccc1	-2%	9%	-22%
CCOC(=O)c1c(NC(C)=O)sc2c(O)c(Br)cc(Br)c12	40µM*	-6%	-39%
O=S(=O)(Nc1ccc2ccccc2n1)c1ccccc1Cl	3%	-1%	-30%
CCOC(=O)CNC(=O)c1cc(C)oc1C	35µM*	-1%	-4%
Cc1ccc(N2CC(NC(=O)Cc3ccc(F)cc3)CC2=O)cc1 (stereo not given)	1%	2%	/
Cc1onc(-c2ccccc2Cl)c1C(=O)Nc1ccccc1	-7%	2%	-11%
Cc1ccc(CNC(=O)C(=O)NCC(c2cccs2)S(=O)(=O)c2ccccc2)cc1 (stereo not given)	2%	10%	/
O=C(COc1ccccc1)N(Cc1cccnc1)c1nc2c(F)cc(F)cc2s1	-1%	1%	/
O=C(N/N=C\C=C\c1ccc([N+](=O)[O-])o1)c1cccs1	10µM*	-4%	-38%
COc1cccc(C(=O)NC2C(=O)N3C(C(=O)O)=C(COC(C)=O)CSC23)c1 (stereo not given)	13µM*	?	-26%
CCOc1ccc(-n2cc(-c3ccccc3)c3c(NCc4ccccc4)ncnc32)cc1	8%	-2%	/
CCCCOC(=O)C1[C@H]2C(=O)N(Cc3cccs3)C[C@]23C=C[C@H]1O3 (stereo not given in full)	-8%[11.4 µM]	-2%	76%
CCCCC1=CC2=C(c3ccco3)C(=O)C(C)(OC(=O)c3ccc(OC)cc3)C(=O)C2=CN1Cc1ccc(OC)cc1 (stereo not given)	-2%	2%	13%
Cc1c(C)c2c(cc(C)c3c(-c4ccccc4)coc32)oc1=O	9%	2%	/
